# Sfp inh = blocks B. subtilis Sfp PPTase activity; Q9F4F7; Biochemical Sfp PPTase activity, qHTS; Potency, µM, for inactives: largest response in the series, negative = inhibition, usual class: inhibitors; 310,000 compounds, 3.5% hits; AID 1490;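 note: the enzyme is Sfp with the accession as filed and its product quenches rhodamine fluorescence; 0% = enzyme reaction without inhibitor and -100% = no enzyme wells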
#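 After 15 min at room temperature with compound, 15 nM Sfp received 5 uM rhodamine-CoA plus 12.5 uM BHQ-2-ybbR (50 mM Hepes pH 7.6, 10 mM MgCl2). Rate came from the fluorescence difference over 30 min, ex 525/em 598 nm.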
# G9a inh = G9a (human) methyltransferase inhibition; Q96KQ7; AID 504332; 350,000 compounds, 8.8% hits; G9a H3K9 monomethylation, AlphaScreen, 2 h; Potency, µM (titrated, usually from 102 µM), without a hit: at the top dose activity, negative = inhibition, usual class: inhibitors; note: % is set by controls: 0 for no effect and ±100 for the full control effect; nearly all actives have a fitted effect of over 75% in size
#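 AlphaScreen read-out: biotin-H3K9 peptide (500 nM) methylation by 20 nM enzyme with 20 uM SAM, 2 h at room temperature after 15 min compound preincubation; anti-monomethyl H3K9 antibody plus donor/acceptor beads, 10 min dark.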
# BAZ2B block = inhibitors of human BAZ2B bromodomain. 360,000 compounds, 4.4% hits. Potency, µM (highest dose often 114 µM), inactives show at the top dose activity change, negative = inhibition, most hits filed as inhibitors. AlphaScreen BAZ2B-H3K14Ac peptide displacement. Q9UIF8; note: % is set by controls: 0 for no effect and ±100 for the full control effect; nearly all actives have a fitted effect of over 60% in size
#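 AlphaScreen displacement of biotin-H3(5-23)K14Ac peptide (50 nM final) from BAZ2B (50 nM final) in PBS pH 7.4, 0.01% Tween-20; complex preformed 30 min RT, then compounds (top 110 uM) 30 min RT, beads 20 min dark.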
# JMJD2A Tudor inh = JMJD2A Tudor domain (human) inhibition. O75164. AlphaScreen JMJD2A-Tudor / H3K4me3 peptide binding. Potency, µM (doses to about 114 µM), without a hit: at the top dose activity change, negative = inhibition, hits mostly inhibitors. 390,000 compounds, 4.4% hits; note: % is set by controls: 0 for no effect and ±100 for the full control effect; nearly all actives have a fitted effect of over 50% in size
# HP1b chromo inh = HP1-beta chromodomain-methylated histone interaction inhibition; P83916; AlphaScreen HP1-beta / biotin-H3K9me3 peptide binding; Potency, µM (highest dose often 114 µM), without a hit: top-dose activity change, negative = inhibition, usual class: inhibitors; 390,000 compounds, 0.56% hits; note: nearly all actives have a fitted effect of over 70% in size
# Target sequence (P83916 whole entry, looked up): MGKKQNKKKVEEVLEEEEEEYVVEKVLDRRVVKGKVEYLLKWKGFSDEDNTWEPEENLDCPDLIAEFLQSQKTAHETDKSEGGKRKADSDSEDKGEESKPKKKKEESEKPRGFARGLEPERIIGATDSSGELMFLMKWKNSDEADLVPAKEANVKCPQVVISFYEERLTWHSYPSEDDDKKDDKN
#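 Compound inhibition of the preformed complex between 50 nM HP1-beta and 50 nM biotinylated H3K9me3 peptide was read by AlphaScreen. Buffer was PBS pH 7.4 with 0.01% Tween-20. Incubations ran 30 min at room temperature, with 10 ug/mL donor/acceptor beads.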
# PLK1 PBD block = inhibitors of human PLK1 polo-box domain binding. P53350. Plk1 PBD binding of FITC phosphopeptide, fluorescence polarization. Potency, µM, for inactives: max response, negative = inhibition, most hits filed as inhibitors. 360,000 compounds, 2.8% hits; note: series mostly up to about 57 µM; % is set by controls: 0 for no effect and ±100 for the full control effect; nearly all actives have a fitted effect of over 65% in size
# Target sequence (P53350 whole entry, looked up, the tested form may be a part): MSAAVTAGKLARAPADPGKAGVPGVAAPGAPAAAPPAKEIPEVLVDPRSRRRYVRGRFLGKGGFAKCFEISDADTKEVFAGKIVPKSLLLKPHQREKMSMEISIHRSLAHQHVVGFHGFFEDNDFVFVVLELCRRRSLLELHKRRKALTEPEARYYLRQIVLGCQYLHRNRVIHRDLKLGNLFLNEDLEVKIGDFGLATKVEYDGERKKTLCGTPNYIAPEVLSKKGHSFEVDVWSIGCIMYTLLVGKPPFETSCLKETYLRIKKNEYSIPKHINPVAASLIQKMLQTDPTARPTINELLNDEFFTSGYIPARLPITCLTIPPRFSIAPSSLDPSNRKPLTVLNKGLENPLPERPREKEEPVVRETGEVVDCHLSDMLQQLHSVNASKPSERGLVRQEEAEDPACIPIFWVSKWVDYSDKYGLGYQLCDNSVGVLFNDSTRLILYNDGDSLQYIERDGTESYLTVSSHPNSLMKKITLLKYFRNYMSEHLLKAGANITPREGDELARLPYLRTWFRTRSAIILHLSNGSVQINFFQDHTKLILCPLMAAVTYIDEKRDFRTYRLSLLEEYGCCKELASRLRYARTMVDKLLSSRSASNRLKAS
# Starred values were filed as active, the others as inactive; ? = inconclusive; / = no result shown; ! = repeats disagree; [ ] = remark or other dose. The list is not random: actives were taken first. Their share in the collection is about 12%. Calls come from the whole dose curve; as a rule, active = well fitted curve in the direction sought with a large enough effect; inconclusive = small, poorly fitted or top-dose-only effect, or another doubt; inactive = no such curve, though single readings can be large; an effect the other way counts as inactive or inconclusive. Potency is the fitted concentration of half-maximal effect.
SMILES,Sfp inh,G9a inh,BAZ2B block,JMJD2A Tudor inh,HP1b chromo inh,PLK1 PBD block
c1cncc(CNC2CCCC2)c1,-0.7%,7.7%[0.501 µM],?,?,39.0%,-22.5%
CCCC(C)C1(CC)C(=O)NC(=S)NC1=O (configuration not stated),0.8%,26.1%[59 µM],/,/,/,/
O=C(O)/C=C\CO,16.4%,/,/,/,/,/
C[C@@H](CO)NC(=O)[C@@H]1C=C2c3cccc4[nH]cc(c34)C[C@H]2N(C)C1,20.8%,/,/,/,/,/
CCOc1ccc(N2C(=O)NC(=O)/C(=C\c3ccccc3[N+](=O)[O-])C2=O)cc1,44.7µM*,31.6µM*,-18.4%,-13.1%,28.6%,9.47µM*
c1ccc(CNCCc2c[nH]c3ccccc23)cc1,-3.2%,4.1%,?,-17.0%,11.7%,-1.0%
CCOC(=O)C1(CCc2ccccc2)CCN(C2CCSCC2)CC1,79.4µM*,/,-11.3%,-18.4%,19.9%,-8.6%
Cc1ccc(-c2nc(CN3C(=O)CN=C(c4ccccc4)c4ccccc43)c(C)o2)cc1,/,?,4.0%,3.3%,42.7%,/
Nc1nccc(-c2c(-c3ccc(F)cc3)ncn2C2CCNCC2)n1,-3.0%,/,/,/,/,/
COc1ccc(C(C)=O)cc1CN1CC=C(c2ccccc2)CC1,-13.1%,12.6µM*,50.1µM*,44.7µM*,79.4µM*,0.4%
NC(=NCCC[C@H](N)C(=O)O)N[N+](=O)[O-],7.4%,14.2%[59 µM],/,/,/,/
CC(C)C[C@H]1C(=O)N2CCCC2[C@]2(O)O[C@](NC(=O)[C@@H]3C=C4c5cccc6[nH]c(Br)c(c56)C[C@H]4N(C)C3)(C(C)C)C(=O)N12 (some centres not stated),44.7µM*,22.4µM*,/,/,/,/
CN1C(=O)NC(=O)/C(=C/c2ccc(C(=O)O)cc2)C1=O,44.7µM*,-42.0%,-16.7%,-11.0%[11.4 µM],43.1%,11.9µM*
Fc1ccc(C(OCCN2CCN(C/C=C/c3ccccc3)CC2)c2ccc(F)cc2)cc1,44.7µM*,11.2µM*,/,/,/,/
O=c1c2ccccc2nc(-c2ccco2)n1-c1ccc(Br)cc1,7.1%,8.2%,-10.8%,-2.8%,19.3%,-0.4%
CCCc1nnc(NC(=O)CCC(=O)N2CCN(CCOC(c3ccccc3)c3ccccc3)CC2)s1,6.7%,-20.6%,-37.5%,-29.1%,0.6%,-3.1%
CC(C)N1C(=O)c2ccccc2NS1(=O)=O,18.3%,/,/,/,/,/
O=C1NC(=O)C(CCc2ccncc2)(CCc2ccccn2)C(=O)N1c1ccc(Br)cc1 (configuration not stated),5.4%,1.6%[12.7 µM],89.1µM*,-10.0%,37.2%,-12.7%
Brc1ccccc1,6.1%,20.7%[59 µM],8.0%,-9.5%,13.7%,-13.4%
Nc1ccc(CCN2CCN(c3cccc(C(F)(F)F)c3)CC2)cc1,26.3%,39.8µM*,/,?,-1.7%,-26.1%
CC1OC(O[C@@H]2C(O)CC(O[C@@H]3C(O)C[C@@H](OC4CC[C@]5(C)[C@H](CC[C@H]6[C@@H]5CC[C@]5(C)C(C7=CC(=O)OC7)C(O)C[C@@]65O)C4)OC3C)OC2C)CC(O)C1O (some centres not stated),-10.0%,/,/,/,/,/
CC[C@@H](CO)NC(=O)[C@H]1C=C2c3cccc4c3c(cn4C)C[C@H]2N(C)C1,56.2µM*,34.7%[12.7 µM],/,/,/,/
Cn1cnc([N+](=O)[O-])c1Sc1ccc([N+](=O)[O-])cc1,56.2µM*,/,-8.3%,-12.4%,1.8%,10.6µM*
CCN1C(=O)NC(=O)/C(=C\c2cn(CC(=O)O)c3ccccc23)C1=O,2.4%,8.5%[2.33 µM],-14.0%,/,/,/
CCOc1ccc(NC(=O)CSc2oc(-c3ccccc3)nc2S(=O)(=O)c2ccc(Cl)cc2)cc1,/,-31.7%[59 µM],-3.0%,-7.5%,47.2%,/
SMILES,Sfp inh,G9a inh,BAZ2B block,JMJD2A Tudor inh,HP1b chromo inh,PLK1 PBD block
Cc1ccc2c(CN3CC=C(c4ccccc4)CC3)cc(=O)oc2c1C,-5.3%,50.1µM*,-0.8%,-24.2%,12.6%,-19.6%
CCCCC/C=C\C/C=C\C/C=C\CCCCC(=O)NCCc1ccc(O)c(O)c1,11.1%,/,/,/,/,/
OCCCc1ccc(O)c(O)c1,50.1µM*,-122.0%[59 µM],-13.9%,39.8µM*,?,-1.4%
CCOC(=O)[C@]12Cc3cc(Cl)ccc3[C@H]1N(CC(=O)OC)C(=O)c1ccccc12,/,/,/,/,/,4.23µM*
CCCCC(=O)N/N=C/c1c(O)n(C2CC2)c(=S)[nH]c1=O,12.8%,5.5%[59 µM],?,-7.6%,37.9%,-0.4%
CCNC(=O)O/N=C(\C)c1sc(-c2ccccc2)nc1C,-0.3%,11.9%,-4.3%,-6.2%[11.4 µM],-3.5%,23.8µM*
CCCC(=O)c1cc(CP(=O)(OCC)OCC)oc1C,?,7.94µM*,-11.4%,-12.8%,32.1%,-24.6%
NC(=O)CN1CC(O)CC1=O (configuration not stated),6.0%,1.2%[59 µM],/,/,/,/
COP(=S)(OC)Oc1ccc([N+](=O)[O-])cc1,-3.2%,/,/,/,/,/
CC(CO)NC(=O)C1C=C2c3cccc4[nH]cc(c34)CC2N(C)C1 (configuration not stated),17.2%,15.8µM*,/,/,/,/
CC1O[C@@H](OC2CC(O)[C@@]3(CO)C4C(O)C[C@@]5(C)C(C6=CC(=O)OC6)CC[C@]5(O)C4CC[C@]3(O)C2)C(O)C(O)C1O (some centres not stated),17.3%,-26.7%[2.33 µM],/,/,/,/
CN(C)CC1CCCCC1OC(=O)Cc1ccc(Cl)c([N+](=O)[O-])c1 (configuration not stated),-5.9%,?,?,14.1µM*,?,-18.9%
CCOP(=O)(Cc1cc(C(C)=O)c(C)o1)OCC,?,8.91µM*,-14.8%,-23.2%,17.6%,?
CCCCC(=O)N/N=C/c1c(O)n(Cc2ccco2)c(=O)[nH]c1=O,-24.0%,?,50.1µM*,?,39.7%,-28.3%
CC(=O)N(C)CC#CCN1CCC(O)CC1,/,/,/,31.6µM*,0.9%,/
CCc1ccc2c(CN3CC=C(c4ccccc4)CC3)cc(=O)oc2c1,0.4%,-11.5%[59 µM],-9.3%,-10.0%,19.4%,-13.3%
Cn1c(O)c(/C=N/N2CCOCC2)c(=O)n(-c2ccccc2)c1=S,-8.1%,-39.1%,-17.0%,-24.0%,16.4%,-3.6%
NC1CCCC[C@H]1N (some centres not stated),5.6%,/,/,/,/,/
CCOC(=O)C1(CCCc2ccccc2)CCN(C2CCCC2)CC1,2.5%,-1.6%,?,-9.8%,23.4%,-14.8%
CC(C)C[C@H](NC(=O)CNC(=O)[C@H](CCC(N)=O)NC(=O)[C@H](Cc1ccc(O)cc1)NC(=O)[C@@H](NC(=O)[C@H](Cc1ccc(O)cc1)NC(=O)CNC(=O)[C@@H](N)CCCN=C(N)N)C(C)C)C(=O)O,0.1%,/,/,/,/,/
Cc1cc(=O)oc2cc(Oc3ccc([N+](=O)[O-])cc3C(F)(F)F)ccc12,/,/,/,?,-2.2%,-17.7%
Cn1cccc1/C=C1/C(=O)NC(=O)N(Cc2ccccc2)C1=O,-9.0%,?,44.7µM*,-33.8%,9.6%,?
CN1C2CCC1/C(=C/c1ccccn1)C(=O)/C2=C\c1ccccn1,?,?,-23.9%,79.4µM*,-2.7%,26.7µM*
CCc1n[nH]c(CCN)n1,-16.5%,56.2µM*,-13.1%,?,10.0%,-13.4%
Cc1ccc(-n2c(O)c(C=NCc3ccco3)c(=O)[nH]c2=S)cc1C,20µM*,?,?,-24.6%,21.2%,-24.7%
Cc1oc(-c2ccccc2Cl)nc1CN1C(=O)CN=C(c2ccccc2)c2ccccc21,-18.7%,39.8µM*,?,?,4.3%,3.1%
COC(=O)C[C@@](O)(CCC(C)(C)O)C(=O)O[C@@H]1C(OC)=C[C@]23CCCN2CCc2cc4c(cc2[C@@H]13)OCO4,6.9%,/,/,/,/,/
